Test results: the supplement of paper PMC6555819

System: PXR:RXRa (NR concentration 270 nM, RXRa partner concentration 90 nM)
Experiment: PBM binding z-score (relative to random genomic background probes); higher = stronger binding; sequences stand for … in GC…GCGATTGACAGCGTAGAATGAAGG
In short: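 For binding z-scores, the reference was random background probes on custom Agilent 4×180K protein-binding microarrays. These arrays were incubated 1 h with ligand-free nuclear receptor dimers in PBS pH 7.4, 2% milk, 0.02% Triton X-100, 1 mM DTT, 0.2 mg/mL BSA and 0.4 mg/ml salmon testes DNA. Fluorescence was scanned after antibody detection of each partner (one per run) and regression-normalized.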

| Sequence | PBM binding z-score |
| --- | --- |
| ACTATTAGTTGAGACGAGGACAACCGATAGGTTG | 0.431 |
| GGTATTAGTTGAAAGGGCAACCGAATGATTCTCG | 1.23 |
| CCGACTGGGGCAAGGGTACCATAACGCACAGCCA | -0.478 |
| CGTCCAAGGTCAGCAGGTCAGTGACAGCGACGTG | 3.79 |
| CAAGCTAGGTCACGAAAGGTCAAAGTCGAATGAC | 7.36 |
| TAGCCTAGGTCATGCGGGCCATTATAGTGTCGGC | 1.97 |
| CAAACTAGGTCACCGGAAGGTCAAAGACCGCATG | 5.6 |
| TCATATAGGTAAATGCTAGGTGAAAGCCCGATCT | 0.505 |
| CTCGAAAGGTCGTGCTCAGGCGAGTATACCAAAC | 2.68 |
| GCTAGTTGGTCAGTAAAAGTTCACACACCGGTCG | 3.43 |
| CCGACTGGGGCATAAGGTTACCTTAAGCCAGCCC | 0.197 |
| TAGCCTAGGTCATTCAGGGGCCAGTAAAGAAAGC | 2.39 |
| CATACTGGGTCAGCTAGGCCAGAGTAGGGACGGC | 0.34 |
| CAGCCTAGGTCAGTGCCAGTATAGGAGGAACGTT | -0.0213 |
| TCTCGGAGGACACGAAAGGTCAGATCTCGACATC | 3.88 |
| CAAACTAGGTCAAAGGTCCAAGTCGAGCCAACCA | 3.24 |
| CAAACTAGGTCCAAGGTCAAAGTCGAGCCAACCA | 3.7 |
